High-throughput results deposited in PubChem BioAssay by National Center for Advancing Translational Sciences (NCATS).
KDM5B inh = inhibitors of human KDM5B histone demethylase. Q9UGL1. KDM5B demethylase, FDH-coupled NADH fluorescence (FDH is formaldehyde dehydrogenase). Potency, µM (titrated, usually from 57.7 µM), actives largely listed as inhibitors. actives 2.6% (n = 220,000). AID 1347165; active means well fitted inhibition curve with a large enough effect; further: 0% is about no effect; nearly all actives have a fitted effect of over 70% in size
Target sequence (Q9UGL1 whole entry, looked up): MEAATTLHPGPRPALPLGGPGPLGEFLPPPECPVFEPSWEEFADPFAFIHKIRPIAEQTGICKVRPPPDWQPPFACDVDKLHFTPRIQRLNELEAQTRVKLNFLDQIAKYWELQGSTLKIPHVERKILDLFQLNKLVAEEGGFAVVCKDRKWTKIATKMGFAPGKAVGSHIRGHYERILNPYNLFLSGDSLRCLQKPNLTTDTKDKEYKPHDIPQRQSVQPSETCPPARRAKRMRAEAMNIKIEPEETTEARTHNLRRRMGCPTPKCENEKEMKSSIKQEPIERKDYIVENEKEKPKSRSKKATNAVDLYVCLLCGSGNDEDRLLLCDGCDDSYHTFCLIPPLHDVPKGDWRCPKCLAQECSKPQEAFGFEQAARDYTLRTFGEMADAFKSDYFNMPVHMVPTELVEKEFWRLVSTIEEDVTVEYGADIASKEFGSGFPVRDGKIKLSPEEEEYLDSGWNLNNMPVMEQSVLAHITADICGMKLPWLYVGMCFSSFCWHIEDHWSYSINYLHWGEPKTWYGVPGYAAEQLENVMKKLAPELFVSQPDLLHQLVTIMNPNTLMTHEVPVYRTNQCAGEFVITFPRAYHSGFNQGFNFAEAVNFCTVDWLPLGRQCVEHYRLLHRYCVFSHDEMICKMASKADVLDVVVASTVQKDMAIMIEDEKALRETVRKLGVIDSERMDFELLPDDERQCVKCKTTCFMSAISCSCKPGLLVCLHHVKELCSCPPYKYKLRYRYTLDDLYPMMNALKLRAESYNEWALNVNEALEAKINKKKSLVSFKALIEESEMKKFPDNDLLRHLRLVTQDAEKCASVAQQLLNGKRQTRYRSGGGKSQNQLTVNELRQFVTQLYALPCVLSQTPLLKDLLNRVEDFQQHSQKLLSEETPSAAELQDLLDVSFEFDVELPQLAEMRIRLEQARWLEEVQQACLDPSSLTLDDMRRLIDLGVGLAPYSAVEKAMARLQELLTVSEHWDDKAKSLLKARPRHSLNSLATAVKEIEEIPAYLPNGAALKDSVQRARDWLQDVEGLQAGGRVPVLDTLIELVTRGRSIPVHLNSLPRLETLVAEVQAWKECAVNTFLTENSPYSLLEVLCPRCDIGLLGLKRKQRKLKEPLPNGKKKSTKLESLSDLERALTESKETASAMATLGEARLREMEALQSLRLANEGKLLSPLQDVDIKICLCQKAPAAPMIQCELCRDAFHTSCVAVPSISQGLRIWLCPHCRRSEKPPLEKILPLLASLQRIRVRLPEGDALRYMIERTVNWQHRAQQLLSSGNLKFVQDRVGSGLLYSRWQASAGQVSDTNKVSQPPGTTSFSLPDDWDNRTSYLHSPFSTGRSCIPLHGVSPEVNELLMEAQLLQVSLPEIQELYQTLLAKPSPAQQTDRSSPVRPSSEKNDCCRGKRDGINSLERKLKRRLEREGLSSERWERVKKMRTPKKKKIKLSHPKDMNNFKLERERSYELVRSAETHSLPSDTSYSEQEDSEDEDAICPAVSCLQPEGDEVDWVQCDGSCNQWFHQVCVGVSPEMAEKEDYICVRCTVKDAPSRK
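Here, H3K4me3 peptide (12.5 µM in substrate mix) is demethylated by KDM5BΔAP, 200 nM final, after 10 min compound exposure. Formaldehyde product is coupled through FDH (0.25 U/mL in mix) to NADH fluorescence; 30-min ΔRFU feeds dose-response curves.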
Active calls of the source: *; i = inactive. This is one part of a sample in which hits are shown more often than they occur. Potency means the concentration at half of the fitted maximal effect.

SMILES	KDM5B inh
COC(=O)c1ccc(CN)o1	i
O=C(Cn1ccc2c(Cl)cccc21)Nc1ccc(O)cc1	i
O=C(O)CCc1nn2c3ccccc3n(CCOc3ccccc3Cl)c2nc1=O	i
Cc1ccc(-c2cc3c(=O)n(CCNC(=O)c4ccc(N(C)C)cc4)ccn3n2)cc1C	28µM*
OC1CN(Cc2ccccc2)CCN(Cc2cn[nH]c2-c2ccc(Cl)cc2)C1 (stereo not drawn)	i
Cc1ccc(-c2nc(Cn3cnc(C#N)n3)co2)c(C)c1	i
c1cn(-c2ccc(-c3cscn3)cc2)c(-c2cc3n(n2)CCCNC3)n1	i
COc1ccccc1C(=O)N1CCCN(c2nnc3cccc(C)n23)CC1	25µM*
Cc1ccc(N2CN(CCCN3CCOCC3)Cn3c2nc(C)c(C)c3=O)cc1	i
Cc1ccc2c(=O)cc(C(=O)NCc3ccc4c(c3)OCO4)oc2c1C	i
O=C(Nc1cnc(-c2cccc(Cl)c2)nc1)c1ccc(F)cc1F	i
COc1ccc(OC)c(NC(=O)Cn2ccn3nc4c(c3c2=O)CCCCC4)c1	i
COCc1ccc2c(c1)c(OC(C)(C)C(=O)NCC[S+](C)(=O)[O-])nn2Cc1ccccc1	28µM*
COc1cccc(C(=O)N[C@@H]2CN(Cc3cccnc3)C[C@H]2CN(C)C)c1	i
COc1ccccc1N1CCN(C(=O)CCc2conc2-c2cccc(F)c2)CC1	i
CCOC(=O)c1[nH]c(C)c(C(=O)OCc2ccccc2)c1C	i
O=C(Nc1ccc(CC(=O)N2CCOCC2)cc1)c1cccc(Cl)c1	i
CSc1nc(Nc2ccccc2)c(C#N)c(-c2ccccc2)n1	i
Cc1cc(Cl)ccc1OC(=O)/C(C#N)=C/c1ccc(Cl)cc1	i
Cc1nnc2sc(-c3ccc(CNC(=O)c4ccccc4Cl)cc3)nn12	i
O=C(CSc1nnc(C2CC2)n1Cc1ccccc1)c1ccccc1F	i
Cn1c(=O)c2c(ncn2CC(=O)c2ccc3c(c2)CCC3)n(C)c1=O	i
Cc1nc2cc(NC(C)C(=O)Nc3ccccc3C(C)C)ccc2o1 (stereo not drawn)	i
O=C(Nc1ccnn1C1CCN(C(=O)CCCc2ccccc2)CC1)c1cccc(F)c1	i
Cc1noc(-c2ccn3c(CNC(=O)COc4ccc(F)cc4)nnc3c2)n1	13µM*
SMILES	KDM5B inh
Cc1cc(C)c(NC(=O)CCl)c(C)c1	i
COc1ccc(C(=O)N2CC3CC(C2)[C@H]2CCCC(=O)N2C3)c(OC)n1 (stereo partly drawn)	i
CN(C)S(=O)(=O)N(CC(=O)N1CCN(c2cccc(Cl)c2)CC1)c1ccc(F)cc1	i
Cn1cncc1CNC(=O)c1cc(-c2ccc(F)cc2)cc2ncn(C)c12	28µM*
COc1ccccc1-c1[nH]nc2ncc(C(=O)N3CCC(c4ccccc4)CC3)nc12	i
Cn1cc(-c2cc(=O)c3ccnc(-c4cccc5[nH]ccc45)c3o2)cn1	i
C[S+](=O)([O-])c1ccc(-c2cc3c(cn2)CN(CCc2ccccc2)CCN3)cc1	40µM*
Cc1ccc(CN2CCC3(CC2)COc2ccccc2C(=O)N3)cc1	i
Cc1ccc(-c2csc(=S)n2CC(=O)O)cc1	i
O=C(c1ccccc1)N1CCCC2(C1)Nc1cccnc1NC2=NCc1ccccc1 (stereo not drawn)	28µM*
CN(C)CCNC1CCCCC1	i
FC(F)(F)Oc1cccc(CN2CCC[C@H]2c2nc(-c3ccc(N4CCOCC4)nc3)no2)c1	28µM*
CC(N)c1ccc(C(=O)O)o1 (stereo not drawn)	i
CCCn1ncc(-c2nc(-c3ccncc3)no2)c1C	i
COc1cccc(NC(=O)c2ccc(-c3nc(COc4ccc(C)cc4)c(C)o3)cc2)c1	i
O=C(COC(=O)c1cc2c(s1)CCC2)NC(=O)NC1CCCC1	i
COc1ccc2[nH]c3c(c2c1)CCNC31CCN(C(=O)c2cnc(C)cn2)CC1	i
Cc1ccccc1C(=O)NC1CCN(c2cc(-c3cccs3)[nH]n2)C1 (stereo not drawn)	13µM*
COc1cccc(-c2cccc(CN)c2)c1	i
CCC(Oc1ccccc1)C(=O)Nc1ccc(S(=O)(=O)NCC(=O)c2ccccc2)cc1 (stereo not drawn)	i
Cc1cc2cc(-c3c(C)noc3C)nc(N(C)CCN(C)C)c2o1	i
CCOc1ccc(NC(=O)c2sc(-c3ccco3)nc2-c2ccccc2)cc1OC	i
O=C1NC2(CCN(Cc3ccc(OC(F)(F)F)cc3)C2)COc2ccccc21 (stereo not drawn)	22µM*
O=C(O)CCCC(=O)N1CCN2C(=O)c3cc(Br)ccc3NC(=O)[C@@H]2C1	i
CCc1ccc(C(=O)COC(=O)CCc2ccccc2)cc1	i
SMILES	KDM5B inh
CCC(=O)Nc1ccc(C)cc1-c1nnc(SCC(=O)Nc2ccc(Cl)c(Cl)c2)[nH]c1=O	i
Cc1nnc(SCc2coc(-c3cccc(F)c3)n2)n1C	i
O=C(c1ccc2nc(-c3ccc(F)cc3)cn2c1)N1C[C@@H]2CCCN[C@@H]2C1	28µM*
CCN(CC)Cc1cnc2c(C(=O)NCCc3cccs3)cnn2c1	i
O=C(Cc1cccc2ccccc12)Nc1cccc2ncccc12	i
Cc1cnc(C2CCC2)n1CC1CCN(C(=O)CCc2ccccc2)CC1	i
Cc1ccc(-c2csc3ncn(CC(=O)c4cc(C)n(C)c4C)c(=O)c23)s1	i
CCc1nn2c(-c3ccco3)ccnc2c1-c1ccc(F)cc1	i
CCN(C(=O)C1CCCCC1)C1CC1	i
Cc1sc(N2CCCC2)nc1-c1ccc(NS(C)(=O)=O)cc1	i
Cc1ncsc1C(=O)NCc1cccnc1	i
COc1cccc(CN2CC[C@H]3C(=O)NCCCCCCN(Cc4ccncc4)[C@@H]3C2)n1	20µM*
COc1ccc(NC(=O)Cc2cc(Cl)c3c(c2)OCCO3)cc1S(=O)(=O)N(C)C	i
O=C(CSc1nc2ccccc2o1)N(Cc1ccccc1)Cc1ccco1	i
CC(C)c1ccc2cc(C(=O)N(Cc3ccco3)C3CC3)[nH]c2c1	i
COc1ccc(CNc2ncncc2-c2nc(-c3ccccc3)no2)cc1	i
COCC1CN(C(C)=O)CC12CCN(Cc1ccc(Cl)cc1F)CC2 (stereo not drawn)	i
CC(=O)N1CCN(C(=O)c2ccc3c(c2)NC(C)(COc2cccnc2)CO3)CC1 (stereo not drawn)	i
O=C(c1nc(-c2ccc(F)cc2)c2cnccn12)N1CCN(c2ncccn2)CC1	25µM*
Cc1oc2cc(OCC(=O)NCc3ccco3)ccc2c(=O)c1Oc1ccccc1Br	i
CC(=O)c1sc(NC(C)C)c(C#N)c1N	i
O=C(NCC1CCCCC1)c1noc(-c2ccc[nH]c2=O)n1	i
Cc1nc(NC(=O)c2cccc(OCC(C)C)c2)ccc1Br	i
O=C(Nc1cccc(-c2nc3ccccc3o2)c1)c1ccc2c(c1)OCO2	i
CN(CC(=O)Nc1ccc(Cl)cc1)CC(=O)N(C)C1(C#N)CCCCC1	i
O=C(CSc1nc2cc([N+](=O)[O-])ccc2o1)Nc1cccc(Cl)c1	i
